In PubChem BioAssay (NCI):
About 83,000 compounds went through this panel and 20% of them were active in at least one assay; those are over-represented in the sample as a whole.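 Negative percent growth values reflect cell death: -40 means 40% of the cells present at the start died, and -100 means all died.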 A number with no mark means an inactive call. Active and inactive are the calls of the source. How the source made its calls: active means growth percent below 10; inactive means the rest.

Key:
Assay in all cases: NCI-60 one-dose screen, 48 h (100 = growth as untreated, 0 = no growth, -100 = all killed)
Conditions in all cases: 10 µM unless noted
NCI-H23 lung = tested on: NCI-H23 lung
NCI-H226 lung = tested on: NCI-H226 lung
NCI-H322M lung = tested on: NCI-H322M lung
HOP-62 NSCLC = tested on: HOP-62 NSCLC
NCI-H460 lung = tested on: NCI-H460 lung
HOP-92 NSCLC = tested on: HOP-92 NSCLC
NCI-H522 lung = tested on: NCI-H522 lung
A549/ATCC NSCLC = tested on: A549/ATCC NSCLC
786-0 renal = tested on: 786-0 renal
COLO 205 colon = tested on: COLO 205 colon
DU-145 prostate = tested on: DU-145 prostate
K-562 leukemia = tested on: K-562 leukemia
MALME-3M melanoma = tested on: MALME-3M melanoma
MDA-MB-231 breast = tested on: MDA-MB-231 breast
RXF 393 renal = tested on: RXF 393 renal
SF-268 CNS = tested on: SF-268 CNS
SF-295 CNS = tested on: SF-295 CNS
SF-539 CNS = tested on: SF-539 CNS
UACC-257 melanoma = tested on: UACC-257 melanoma
M14 melanoma = tested on: M14 melanoma

Compound	growth (NCI-H23 lung)	growth (NCI-H226 lung)	growth (NCI-H322M lung)	growth (HOP-62 NSCLC)	growth (NCI-H460 lung)	growth (HOP-92 NSCLC)	growth (NCI-H522 lung)	growth (A549/ATCC NSCLC)	growth (786-0 renal)	growth (COLO 205 colon)	growth (DU-145 prostate)	growth (K-562 leukemia)	growth (MALME-3M melanoma)	growth (MDA-MB-231 breast)	growth (RXF 393 renal)	growth (SF-268 CNS)	growth (SF-295 CNS)	growth (SF-539 CNS)	growth (UACC-257 melanoma)	growth (M14 melanoma)
COc1ncc2cc1NS(=O)(=O)c1cccc(c1)C(=O)NCC1=CC=C(S1)c1ncnc3c1SC2=C3C	10.6%	-30.4% (active)	-65.4% (active)	4.4% (active)	2.61% (active)	-17.5% (active)	4.2% (active)	1.4% (active)	-23.8% (active)	-35.5% (active)	9.14% (active)	4.66% (active)	-39.2% (active)	10.9%	-62.8% (active)	0.0661% (active)	-21.6% (active)	-55.3% (active)	-1.33% (active)	-43.9% (active)
C[C@H]1[C@H](C)CC[C@]2(C(=O)O)CC[C@]3(C)C(=CC[C@@H]4[C@@]5(C)C[C@@H](Cc6cn([C@@H]7O[C@H](CO)[C@@H](O)[C@H](O)[C@H]7O)nn6)[C@H](O)C(C)(C)[C@@H]5CC[C@]43C)[C@H]12	97.7%	94.3%	102%	88.9%	107%	95.6%	103%	89%	94.6%	105%	105%	95.4%	108%	102%	118%	103%	98.8%	109%	90.2%	93.9%
CCNC(=O)Oc1ccc(/C(=C(/C)Cc2ccc(OC)cc2)c2ccc(OCCN3CCCC3)cc2)cc1	86.6%	90.1%	89%	93%	55.9%	61.8%	78.9%	66.4%	68%	33.4%	87.1%	2.41% (active)	80.6%	79.8%	76.3%	78.2%	79.3%	76.8%	105%	2.05% (active)
CCCCCCCC/C=C\CCCCCCCCOc1ccc(CC(=O)NCC[N+](C)(C)C)cc1	67.2%	70%	85.6%	24.3%	29.9%	62.3%	50.7%	74.1%	59.6%	-69.1% (active)	75.6%	55.1%	70.2%	67.4%	-21.8% (active)	68.6%	77.8%	66.8%	79.7%	63.7%
C#Cc1cccc(Oc2ccc(NC(=O)CCl)cc2)c1	20.7% [8.25 µM]	55.9% [8.25 µM]	100% [8.25 µM]	83.5% [8.25 µM]	19% [8.25 µM]	81.2% [8.25 µM]	-32.6% [8.25 µM] (active)	68.3% [8.25 µM]	74.8% [8.25 µM]	61.6% [8.25 µM]	72% [8.25 µM]	7.79% [8.25 µM] (active)	21.3% [8.25 µM]	41.1% [8.25 µM]	62.6% [8.25 µM]	49.5% [8.25 µM]	85.5% [8.25 µM]	47% [8.25 µM]	75.8% [8.25 µM]	24.6% [8.25 µM]
COc1cc2c3c(n(CCCCNCCCn4c5c(c6cc(OC)c(OC)cc6c4=O)C(=O)c4cc6c(cc4-5)OCO6)c(=O)c2cc1OC)-c1cc2c(cc1C3=O)OCO2	95.3%	106%	90.5%	90.5%	106%	87%	86.8%	90.3%	109%	103%	99.1%	85.7%	81.8%	90.4%	107%	89.5%	99.9%	92.8%	94.8%	96.3%
COc1cc(C#Cc2ccc(=O)oc2C#Cc2ccccc2)cc(OC)c1OC	64.8%	76.6%	103%	102%	84.7%	112%	18.2%	95.7%	83%	23.6%	65.7%	4.76% (active)	75.9%	89%	78.7%	43.5%	96.9%	110%	108%	72.6%
CCCCCCCCCCCCCCCCCCOc1ccccc1CC(=O)OCC[N+]1(C)CCOCC1	66.5%	49.8%	79.8%	55.6%	69.2%	44.2%	39.9%	62.6%	68.3%	65.6%	70.8%	58%	67.2%	49.8%	1.62% (active)	36.2%	87.3%	71.6%	103%	69.9%
COc1cccc(/C=C2\COc3ccc(O)cc3C2=O)c1	93.7%	105%	106%	95%	99.6%	91.9%	56.1%	87.4%	78.3%	97.9%	89%	5.52% (active)	91.1%	49.7%	105%	91.1%	103%	88.5%	111%	83.4%
O=C(CBr)CN1C(=O)c2ccccc2C1=O	95.1%	98.7%	101%	97.9%	108%	-10.6% (active)	101%	103%	101%	101%	104%	89.7%	100%	107%	120%	99.1%	101%	96.2%	101%	104%
CN1CCN(C(=O)c2cc(-c3ccc4ncnc(N5CCc6cc(F)c(Cl)cc65)c4c3)cnc2N)CC1	8.25% (active)	14.5%	-8.41% (active)	12%	8.83% (active)	-27.2% (active)	2.49% (active)	3.84% (active)	2.28% (active)	3.92% (active)	8.87% (active)	11.1%	-38.6% (active)	10.5%	-48.9% (active)	0.525% (active)	0.0297% (active)	-24.3% (active)	6% (active)	1.59% (active)
Nc1nc(C(=O)N/N=C/c2ccc(N3CCOCC3)cc2)nn1-c1ccc(S(N)(=O)=O)cc1	100%	96.7%	106%	103%	110%	97.7%	101%	100%	95.7%	120%	105%	94%	107%	115%	108%	99%	104%	105%	107%	103%
NC(=S)N/N=C/c1cn(-c2ccccc2)nc1-c1cc2ccccc2oc1=O	78.2%	81.3%	89.2%	72.3%	21%	79.7%	36.5%	46.4%	62.4%	46.4%	85.3%	17.1%	48.8%	34.3%	78%	66.1%	48.1%	57.2%	71.5%	22.1%
CC1(C)C2CC=C(/C=N/NC(=O)C3CCC(=O)N3)C1C2 (stereo not given)	97.7%	106%	107%	110%	102%	99.5%	99.9%	104%	101%	114%	113%	99.4%	105%	122%	121%	101%	97.4%	100%	102%	107%
C#Cc1cccc(Nc2nc3ccc([N+](=O)[O-])cc3nc2Nc2cccc(C#C)c2)c1	-54.6% (active)	-42.3% (active)	1.22% (active)	-94.7% (active)	-57.6% (active)	-24.9% (active)	-64% (active)	-45.7% (active)	-56.7% (active)	-87.3% (active)	-52.4% (active)	-57.5% (active)	-29.5% (active)	-57% (active)	-56.4% (active)	-51.4% (active)	-69.4% (active)	-77.4% (active)	-70.1% (active)	-82% (active)
